According to PubChem BioAssay AID1851 (National Center for Advancing Translational Sciences (NCATS), 2009):
Several values for one entry are separate records, joined by “and”; a condition that tells them apart may be missing. Equal entries are not always repeated. Screen size: about 16,000 compounds; about 2,600 (16%) were called active. Roughly 20% stayed inconclusive and do not appear here. The call rests on the fitted dose curve; in most records, active means well fitted curve in the direction sought with a large enough effect; inconclusive means small, poorly fitted or top-dose-only effect, or effect the other way; inactive means no such curve, though single readings can be large or run the other way. These entries were drawn from the full list. The source holds several records for some structures; these can differ, active in one and inactive in another.

Each compound was assayed against Cytochrome P450 2D6 (Homo sapiens) (UniProt P10635) (assay: Cytochrome panel assay with activity outcomes). Details: recombinant CYP, pro-luciferin dealkylation, luminescence, p450-cyp2d6; series mostly up to 57.1 µM; activity, negative = inhibition: at the top concentration.
On the % scale 0 is the no-effect control and ±100 the full control effect.

Sequence of Cytochrome P450 2D6 (Homo sapiens) (P10635 whole entry, looked up): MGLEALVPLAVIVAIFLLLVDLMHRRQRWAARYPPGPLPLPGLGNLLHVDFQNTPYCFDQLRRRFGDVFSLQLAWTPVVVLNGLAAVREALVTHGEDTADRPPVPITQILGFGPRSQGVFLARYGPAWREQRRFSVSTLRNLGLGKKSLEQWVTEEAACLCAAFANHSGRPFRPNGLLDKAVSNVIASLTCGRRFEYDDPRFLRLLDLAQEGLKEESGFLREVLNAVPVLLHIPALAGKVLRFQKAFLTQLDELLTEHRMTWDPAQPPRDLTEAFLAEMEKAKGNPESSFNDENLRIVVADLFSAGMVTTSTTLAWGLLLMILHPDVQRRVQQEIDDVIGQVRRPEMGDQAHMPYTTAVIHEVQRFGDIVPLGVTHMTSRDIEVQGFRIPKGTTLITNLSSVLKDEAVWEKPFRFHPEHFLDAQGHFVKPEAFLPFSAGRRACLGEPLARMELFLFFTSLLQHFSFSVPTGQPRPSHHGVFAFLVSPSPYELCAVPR

activity, negative = inhibition, inactive:
CNc1ccnc(-c2ccccc2C(F)(F)F)n1 -1.5%
Cc1ccc(S(=O)(=O)N[C@H]2COC(=O)[C@H](C)COC(=O)[C@H](C)NC(=O)C/C=C\[C@H]2C)cc1 12.2% [at 11.4 µM]
O=S(=O)(c1ccccc1)N1CCC[C@@]2(CCN(c3cccc(-c4ccccc4)c3)C2)C1 -1.58%
COc1ccc(OC)c(N(CC(=O)N2CCc3ccccc3C2)S(C)(=O)=O)c1 11.7%
COc1ccc(C(=O)N/N=C/c2cccc3cccnc23)cc1 -11.4%
COCc1c(C(=O)OCC(=O)N2c3ccccc3NC(=O)C2(C)C)oc2ccccc12 9.74%
Cc1cnc(CNc2nc(-c3ccc(C(=O)N(C)C)cc3)nc3ccccc23)cn1 -18.2%
Cc1sc(NC(=O)C2CCCCC2C(=O)O)c(C(N)=O)c1C (centres undefined) -2.17%
COc1ccccc1CNC(=O)C1CC(=O)N(C2CCCC2)C1 (centres undefined) 0.967%
CN(C)/C(CN1CCN(C=O)CC1)=C1\N=C(c2ccccc2)OC1=O -11.9%
O=C1c2c(O)cc(O)cc2O[C@@H](c2ccc(O)c(O)c2)[C@H]1O 7.17%
FC(F)(F)c1nnc(-c2ccccc2)nc1Sc1ccccc1 -29.5%
Cc1ccccc1C(=O)NC(NCc1ccco1)C(Cl)(Cl)Cl (centres undefined) -0.249%
CCc1ccccc1NC(=O)c1ccc(F)c(S(=O)(=O)N2CCC(C(N)=O)CC2)c1 -13.2%
Cc1nnc(-c2cnn(-c3ccccc3)c2N)n1Cc1ccc(F)cc1 9.82%
Cc1ccc(C(=O)C(OC(=O)CN2C(=O)c3ccccc3C2=O)c2ccccc2)cc1 (centres undefined) 8.39%
O=C(c1cc(C(F)(F)F)cc(C(F)(F)F)c1)N1CCC2(CC1)CN(Cc1ccncc1)C2 -19%
CCCCc1c(O)nc(SCCN(C)C)n(-c2ccccc2)c1=O -18.2%
O=C1c2cccc([N+](=O)[O-])c2C(=O)N1c1ncn[nH]1 10.8% [at 11.4 µM]
O=C(CC1CCCCC1)N1CCC(c2nc(-c3ccc(S(=O)(=O)N4CCCC4)cc3)no2)CC1 -17%
CCCC(=O)Nc1nc(C(=O)OCC)cs1 -5.9%
Cc1ccc(CNC(=O)C2(NC(=O)Nc3ccc(C)cc3)CCCCC2)cc1 -4.3%
COCCn1c(=O)c(-c2cccs2)nc2cnc(N3CCN(C)CC3)nc21 -2.8%
CCOC(=O)CSc1cc(=O)n(C)c2cc(Cl)ccc12 -1.96%
O=C(c1csnn1)N1CCC2(CCCN(c3ccc(-c4ccccc4)cc3)C2)CC1 -2.24%
O=C(c1cnccn1)N1CCC2(CC1)CCN(c1ccccc1)CC2 -5.31%
Cn1c(=O)c2[nH]c(SCCN3CCOCC3)nc2n(C)c1=S 0.168% [at 11.4 µM]
Cn1cnnc1SCC(=O)n1c2ccccc2c2ccccc21 3.63%
O=C(Nc1nc(-c2ccccc2)cs1)c1cccc([N+](=O)[O-])c1 11.3%
COc1cccc(C2=NOC(C(=O)Nc3ccc(OC)c(OC)c3)C2)c1 (centres undefined) 8.04%
CO[C@H]1COC(=O)[C@H](C)COC(=O)[C@@H](Cc2ccccc2)NC(=O)C/C=C\[C@H]1C 3.3% [at 11.4 µM]
S=c1[nH]nc(CSCc2ccccc2Cl)n1-c1ccccc1 -16.7%
COc1ccc(CNc2ncnc3ccc(-c4cccc(C#N)c4)cc23)c(OC)c1 -10%
CCNC(=S)NNC(=O)Cc1ccccc1 9.05%
COc1ccc2c(c1[N+](=O)[O-])CCC/C2=N/OC(=O)c1cccc2ccccc12 -1.88%
Nc1ccc(Oc2ccc3nc(-c4ccccc4)c(-c4ccc([N+](=O)[O-])cc4)nc3c2)cc1 10.3%
COc1ccc(O[C@H]2C=C[C@@H](c3ccccc3)O[C@@H]2CO/N=C\[C@@H](C)[C@H](OCc2ccccc2)C(C)C)cc1 8.39% [at 11.4 µM]
COc1cc(OC)c2cc(-c3ccncc3)cnc2c1 -3.08%
CC(C)(C)N1C(=O)[C@@H]2[C@H]3C(=CC[C@H]2C1=O)C(=O)[C@H]1O[C@H]1[C@H]3O 11.6% [at 11.4 µM]
COc1ccc(NC(=O)CSc2nc(-c3ccc(C)cc3)cc(C(F)(F)F)c2C#N)cc1 15.8%
C[C@@H]1NC(=O)C/C=C\[C@@H](C)[C@@H]2C=C[C@H](O)[C@@H](COC(=O)[C@H](C)NC(=O)C/C=C\[C@@H](C)[C@@H]3C=C[C@H](O)[C@@H](COC1=O)O3)O2 9.45% [at 11.4 µM]
CCCCCCCCCCCCCCSCC(=O)O 13.5%
Cc1cc2c(c(=O)o1)[C@@H](O)[C@H]1O[C@@H]1C2=O 3.46% [at 11.4 µM]
O=C(Nc1cccc(F)c1)N1CCCC2(CCN(C(=O)c3cc(C(F)(F)F)cc(C(F)(F)F)c3)CC2)C1 -4.07%
Cc1ccc2[nH]c(=O)c(NC(N)=S)nc2c1 -20.2%
Cc1cnc(CNc2ccnc(-c3ccc(N(C)C)cc3)n2)cn1 -5.57%
COc1ccccc1NC(=O)Cn1cncc1-c1ccc([N+](=O)[O-])cc1 -5.83%
O=c1cnc2cnc(Nc3ccccc3)nc2n1C[C@H]1CCCO1 -9.42%
CN(C)/C(CN1CCOCC1)=C1\N=C(c2ccccc2)OC1=O 5.8%
Cc1cccc(OC2(c3ccccc3)OC(=O)c3ccccc32)c1C (centres undefined) -6.72%
O=c1c(-c2cccc(F)c2)nc2cncnc2n1C1CC1 -4.2%
C[C@@H]1O[C@@H](O)[C@@H](O)[C@H](O)[C@H]1O -0.841% [at 11.4 µM]
COCc1nnc(NC(=O)CSc2ccc(C)cc2)s1 -19.3%
O=C(CCn1c(=O)[nH]c2ccsc2c1=O)Nc1ccc(F)c(F)c1 15.9%
O=C(O)CCC(=O)c1ccc(Cl)cc1 11.7% [at 11.4 µM]
COc1ccc(/C=C2\CCCC3C2=NN(C(=O)c2ccco2)C3c2ccc(OC)c(OC)c2)cc1OC (centres undefined) -5.57%
Cc1nc2ccc3nc(NC(=O)c4ccc(S(=O)(=O)N5CCOCC5)cc4)sc3c2s1 5.64%
COc1ccc(NC(C)=O)cc1NC(=O)CN1CCN(CC(=O)Nc2ccccc2Cl)CC1 -21.7%
COc1cc(C2C(=O)N(C3CCCC3)CC(=O)N2Cc2ccco2)ccc1OC(C)C (centres undefined) 4.45%
O=C(O)c1cc2cc(Cl)ccc2oc1=O 1.09%
CC(C)=CCC/C(C)=C/CO/N=C1/C[C@@H](O)[C@@H](O)[C@@H]2[C@@H]3C(=O)N(Cc4ccc5c(c4)OCO5)C(=O)[C@H]3CC[C@@H]12 -7.94% [at 11.4 µM]
CC[C@]1(O)C[C@@H]2CN(CCc3c([nH]c4ccccc34)[C@](C(=O)OC)(c3cc4c(cc3OC)N(C)[C@H]3[C@](O)(C(=O)OC)[C@@H](C(=O)OC)[C@@]5(CC)C=CCN6CC[C@@]43[C@@H]65)C2)C1 6.57%
Cc1ccc(C)c(Cn2c(C(=O)OC(C)C)cc3c2ccn3C)c1 -10.6%
CC(O)CN(CCC(N)=O)CCC(N)=O (centres undefined) 0.2%
CCOc1ccccc1NC(=O)C(=O)NCC1CCCN1CC (centres undefined) -13.6%
CCCC(=O)Nc1nnc(SCC(=O)NCc2cccs2)s1 -15.3%
COc1ccc(-c2nc3cnc(N4CCNCC4)nc3n(Cc3ccc(F)cc3)c2=O)cc1 -0.475%
CCCc1nnc(NC(=O)CCC(=O)NCc2ccccc2OC)s1 -11%
Cc1cnc(CNc2ncncc2-c2ccoc2)cn1 -4.95%
Cc1cnc(CNc2ccnc(-c3ccccc3Cl)n2)cn1 -5.09%
CCCCCCCCn1cc(C(C)=O)c(=O)[nH]c1=O -17.1%
CCn1c(N2CCN(C(=O)Nc3ccc(F)cc3)CC2)nc2ccccc21 -29.3%
CN(C)CCNC(=S)Nc1cccc(Cl)c1 -23.3%

AC50, 7.94 µM (active) and inactive:
N[C@@H](C(=O)O)c1ccc(C(=O)O)c(C(=O)O)c1

AC50, 6.31 µM (active) and inactive:
CCOC(=O)C1=C[C@@]2(CC)CCCN3CCc4c(n1c1ccccc41)[C@H]32

AC50, inactive:
CCOc1cc(NC(=O)C2CCCCC2)c(OCC)cc1NC(=O)c1ccco1

AC50, inactive and 251 nM (active):
CC[C@@]12CCCN3CCc4c(n(c5ccccc45)[C@](O)(C(=O)OC)C1)[C@H]32

AC50, active:
CC(=O)OC[C@H]1O[C@@H](O/N=C(\C)CCN2CCCc3nc(C)c(C)cc32)[C@H](OC(C)=O)[C@@H](OC(C)=O)[C@H]1OC(C)=O 3.16 µM
OC(COCC1COc2ccccc2O1)CN1CCc2ccccc2C1 (centres undefined) 0.447 µM
CC(=O)N1CCC(=O)N(C(C)C)c2ccccc21 3.16 µM
NC(=S)Nc1cc2ccccc2c2ccccc12 28.2 µM
Cn1c(=O)cc(SCC(=O)NCCN2CCN(c3ccccc3F)CC2)c2cc(Cl)ccc21 14.1 µM
N=C(N)SCCc1cnc[nH]1 25.1 µM and 6.31 µM
COc1ccc(C(=O)OC(C)CN2CCN(C)CC2)cc1OC (centres undefined) 3.55 µM
CN(C)CCCN1c2ccccc2Sc2ccc(C(F)(F)F)cc21 794 nM and 398 nM
COc1ccc(CNc2ncncc2-c2ccc3c(c2)OCO3)c(OC)c1 0.794 µM
c1ccc(C(CCN2CC3CCC(CC3)C2)c2ccccc2)cc1 0.794 µM
c1cn(-c2ccnc(-c3ccc4c(c3)OCO4)n2)cn1 3.16 µM
CS(=O)(=O)Nc1cccc(-c2nc(N3CCNCC3)c3ccccc3n2)c1 10 µM
Cc1c(Cl)cccc1NC(=O)CN1CCC(C(O)(c2ccccc2)c2ccccc2)CC1 0.224 µM
Cc1cc(C)c(C#N)c(SCc2cc3c(cc2Cl)OCO3)n1 8.91 µM
CC(C)(CNC(=O)c1ccc([N+](=O)[O-])c(Cl)c1)CNC(=O)c1ccc([N+](=O)[O-])c(Cl)c1 3.16 µM
CCOC(=O)c1[nH]c2cc3c(cc2c1NC(=O)CN1CCc2ccccc2C1)OCO3 3.55 µM
O=C1c2ccccc2CC[C@H]1CNCCc1ccc(O)cc1 0.398 µM
